Among the data in PubChem BioAssay (NCATS) are Potency and outcome values, retold here.

Molecules are shown by their SMILES. Results filed as inconclusive are left out. A call without a number means that no potency is given here. Activity calls are given as the source filed them. Calls follow the shape of the dose curve; as a rule, active = well fitted curve in the direction sought with a large enough effect; inconclusive = small, poorly fitted or top-dose-only effect, or another doubt; inactive = no such curve, though single readings can be large; an effect the other way counts as inactive or inconclusive.

Experiment [1] has as its target Glutathione peroxidase 1 (Homo sapiens) (UniProt P07203). As to the kind of experiment: Primary qHTS Assay for Inhibitors of Recombinant Selenoprotein Glutathione Peroxidase 1 (GPX1) (AID 1845191). Also: nearly all actives have a fitted effect of over 65% in size. Also: potency is read from the fitted curve at half-maximal effect. The gist of the method: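 GR-coupled assay: compounds preincubated 30 min at room temperature with GPX1, then reaction started with CHP; final 10 nM GPX1, 1 mM GSH, 0.5 mM CHP, 0.5 mM NADPH, 100 nM GR, 0.01% BSA, pH 7.5 Tris buffer. NADPH fluorescence (340/450 nm) read at 0 and 15 min.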

In experiment [2] the target is Phospholipid hydroperoxide glutathione peroxidase GPX4 (Homo sapiens) (UniProt P36969). As to the kind of experiment: Primary qHTS Assay for Inhibitors of Recombinant Selenoprotein Glutathione Peroxidase 4 (GPX4) (AID 1845192). Also: nearly all actives have a fitted effect of over 65% in size. Also: potency is read from the fitted curve at half-maximal effect. Put shortly:
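GR-coupled assay: recombinant GPX4 preincubated 30 min with compound at room temperature; final 200 nM GPX4, 1 mM GSH, 0.5 mM cumene hydroperoxide, 0.5 mM NADPH, 100 nM GR, 0.01% BSA, pH 7.5 Tris. NADPH fluorescence (340/450 nm) read at 0 and 15 min.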

The nature of experiment [3]: HepG2 viability counterscreen (readout 2: ATP content) against the NCATS DSHEA and TCM libraries (AID 1794840). The gist of the method:
(§1)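 1,000 HepG2 cells/well, 4 h attach; compounds ~24 h, 37C/5% CO2. Readout 1: GF-AFC 25 uM final, 30 min, fluorescence 380/510 nm. Readout 2: CellTiter-Glo, 30 min RT, luminescence.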

Experiment [4] can be described thus: HepG2 viability counterscreen (readout 1: protease activity) against the NCATS DSHEA and TCM libraries (AID 1794841).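 Also: cells exposed to compounds for about 24 h before the protease read.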 The gist of the method: as §1
The target of experiment [5] is Cytochrome P450 3A4 (Homo sapiens) (UniProt P08684). The experiment is described as follows: qHTS for inhibitors of CYP3A4 against the NCATS DSHEA and TCM libraries (AID 1919971).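 Also: inhibition lowers luminescence from luciferin made by CYP3A4.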 The gist of the method:
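Light output from converted D-luciferin reports remaining CYP activity. Compounds preincubate with enzyme and substrate for 15 min; NADPH regeneration (1x final) runs the reaction for 30-45 min.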

A short description of experiment [6]: Viability counterscreen for antagonist of constitutive androstane receptor (CAR) against the NCATS DSHEA and TCM libraries (AID 1794837).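 Also: compound exposure lasted 24 h before viability reading.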 Put shortly:
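Cell viability, CellTiter-Fluor, Ex/Em 405/540 nm, 1 h at 37C. HepG2-CYP2B6-hCAR, 2,500 cells/well; cpds + CITCO 48 uM final (antagonist mode), 24 h, 37C/5% CO2.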

Experiment [7] is described as follows: Viability counterscreen for agonist of constitutive androstane receptor (CAR) against the NCATS DSHEA and TCM libraries (AID 1794838). Put shortly:
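Viability by CellTiter-Fluor fluorescence, 405/540 nm, after 1 h at 37C. HepG2-CYP2B6-hCAR cells were exposed 24 h to test substances in presence of 0.75 uM PK11195 (final).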

The target of experiment [8] is Nuclear receptor subfamily 1 group I member 3 (Homo sapiens) (UniProt Q14994). As to the kind of experiment: Primary qHTS for agonist of constitutive androstane receptor (CAR) against the NCATS DSHEA and TCM libraries (AID 1794839).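 Also: HepG2 cells expressing human CAR with a CYP2B6 reporter plus PK11195 antagonist.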 Put shortly: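 Luminescence from ONE-Glo luciferase was the agonist read-out in HepG2-CYP2B6-hCAR cells exposed 24 h to test substances. Wells also held the CAR antagonist PK11195 at 0.75 µM final. Viability was by CellTiter-Fluor fluorescence.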
Chain of Nuclear receptor subfamily 1 group I member 3 (Homo sapiens) (Q14994 whole entry, looked up): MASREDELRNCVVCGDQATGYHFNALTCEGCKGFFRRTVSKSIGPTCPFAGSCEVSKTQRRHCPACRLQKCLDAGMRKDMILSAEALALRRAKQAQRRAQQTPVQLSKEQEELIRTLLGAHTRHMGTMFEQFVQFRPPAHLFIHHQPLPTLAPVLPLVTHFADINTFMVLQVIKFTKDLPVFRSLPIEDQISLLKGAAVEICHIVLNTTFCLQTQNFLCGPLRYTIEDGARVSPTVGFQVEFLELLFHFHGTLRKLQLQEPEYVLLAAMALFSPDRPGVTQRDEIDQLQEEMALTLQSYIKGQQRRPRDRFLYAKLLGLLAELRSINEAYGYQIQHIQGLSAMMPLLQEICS

Experiment [9] concerns the target Luciferin 4-monooxygenase (Photinus pyralis) (UniProt P08659). The experiment is described as follows: Primary firefly luciferase (FLuc) qHTS assay for identification of artifact compounds. (AID 1845220). Also: nearly all actives have a fitted effect of over 60% in size. Also: potency is read from the fitted curve at half-maximal effect. The gist of the method: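 D-luciferin and ATP (10 uM each, final) in Tris acetate buffer pH 7.6 were incubated with compounds for 15 min at room temperature. The reaction was started with 10 nM Photinus pyralis luciferase and luminescence read after 5 min. Percent inhibition was fitted to a 4-parameter Hill equation.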

Experiment [10] in a line: Primary fluorescence-based thiol-reactive (MSTI) qHTS assay for identification of artifact compounds. (AID 1845221). Also: nearly all actives have a fitted effect of over 65% in size. Also: potency is read from the fitted curve at half-maximal effect. The gist of the method:
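One-hour, room-temperature, dark incubation of compound with 4 uM MSTI in PBS (pH 7.4, 2% DMSO) precedes a fluorescence read at 525 nm excitation, 598 nm emission; Hill-equation fitting yields concentration-response values.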

Experiment [11] concerns Nanoluciferase (engineered Oplophorus gracilirostris luciferase). The experiment is described as follows: Primary Nanoluciferase (NLuc) qHTS assay for identification of artifact compounds. (AID 1845222). Also: series mostly up to about 54 µM. Put shortly: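 Diluted conditioned medium from NLuc-expressing S16 cells treated with compounds for 15 min at room temperature, then Nano-Glo substrate added; luminescence read after 5 min. Percent inhibition versus no-enzyme and DMSO controls fitted to 4-parameter Hill equation.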

A short description of experiment [12]: Primary redox qHTS assay for identification of artifact compounds. (AID 1845223). Put shortly:
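Amplex Red (25 uM) and HRP (250 mU/mL) in HBSS, with compounds for 15 min, then 250 uM DTT for 30 min, room temperature, dark. Fluorescence 525/598 nm read; normalized to DMSO and 10 uM DA3003; Hill fit.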

A short description of experiment [13]: NCATS anti-infectives library activity on HEK293 viability as a counter-qHTS vs the C. elegans viability qHTS (AID 1745854).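 Also: HEK293 cells exposed to compounds for 24 hr before the viability read.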 Put shortly: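 Cytotoxicity in human HEK293 cells is measured by ATP-dependent CellTiter-Glo luminescence following a 24 hr incubation with titrated library compounds at 37C. Top final concentration is 41.7 uM.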
For experiment [14], the target named is Metallo-beta-lactamase type 2 (Klebsiella pneumoniae) (UniProt C7C422). As to the kind of experiment: qHTS to identify inhibitors of the New Delhi Metallo-beta-lactamase (NDM): assay validation screen against the NCATS LOPAC Collection (AID 1794843).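 Also: nitrocefin turnover by NDM-1 measured as 485 nm absorbance at plateau; series mostly up to about 38 µM.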 The gist of the method:
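NDM-1 at 2 nM final in 50 mM HEPES pH 7.0 with 1 uM ZnSO4 and 0.01% Tween20 was preincubated with library compounds in DMSO. Nitrocefin (50 uM stock) was then added, and absorbance at 485 nm was read at the kinetic plateau.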

Chain of Phospholipid hydroperoxide glutathione peroxidase GPX4 (Homo sapiens) (P36969 whole entry, looked up): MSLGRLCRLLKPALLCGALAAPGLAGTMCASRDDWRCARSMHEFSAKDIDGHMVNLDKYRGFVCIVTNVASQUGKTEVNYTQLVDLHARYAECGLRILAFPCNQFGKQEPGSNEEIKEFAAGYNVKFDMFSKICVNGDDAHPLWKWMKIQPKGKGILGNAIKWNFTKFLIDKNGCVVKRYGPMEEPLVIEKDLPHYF
Chain of Glutathione peroxidase 1 (Homo sapiens) (P07203 whole entry, looked up): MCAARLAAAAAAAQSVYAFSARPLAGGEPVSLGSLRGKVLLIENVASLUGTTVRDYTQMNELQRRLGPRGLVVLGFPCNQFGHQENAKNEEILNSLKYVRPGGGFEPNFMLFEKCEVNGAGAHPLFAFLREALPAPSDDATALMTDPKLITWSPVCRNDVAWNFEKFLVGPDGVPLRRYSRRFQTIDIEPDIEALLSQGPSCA
Chain of Metallo-beta-lactamase type 2 (Klebsiella pneumoniae) (C7C422 whole entry, looked up): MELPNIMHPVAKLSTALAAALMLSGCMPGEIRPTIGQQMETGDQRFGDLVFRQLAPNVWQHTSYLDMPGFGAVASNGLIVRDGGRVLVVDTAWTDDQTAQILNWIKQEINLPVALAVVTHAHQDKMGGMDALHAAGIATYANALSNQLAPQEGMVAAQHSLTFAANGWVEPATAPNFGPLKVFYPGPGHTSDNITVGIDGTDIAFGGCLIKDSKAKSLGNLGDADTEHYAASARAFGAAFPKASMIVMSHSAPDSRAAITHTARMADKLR
Chain of Cytochrome P450 3A4 (Homo sapiens) (P08684 whole entry, looked up): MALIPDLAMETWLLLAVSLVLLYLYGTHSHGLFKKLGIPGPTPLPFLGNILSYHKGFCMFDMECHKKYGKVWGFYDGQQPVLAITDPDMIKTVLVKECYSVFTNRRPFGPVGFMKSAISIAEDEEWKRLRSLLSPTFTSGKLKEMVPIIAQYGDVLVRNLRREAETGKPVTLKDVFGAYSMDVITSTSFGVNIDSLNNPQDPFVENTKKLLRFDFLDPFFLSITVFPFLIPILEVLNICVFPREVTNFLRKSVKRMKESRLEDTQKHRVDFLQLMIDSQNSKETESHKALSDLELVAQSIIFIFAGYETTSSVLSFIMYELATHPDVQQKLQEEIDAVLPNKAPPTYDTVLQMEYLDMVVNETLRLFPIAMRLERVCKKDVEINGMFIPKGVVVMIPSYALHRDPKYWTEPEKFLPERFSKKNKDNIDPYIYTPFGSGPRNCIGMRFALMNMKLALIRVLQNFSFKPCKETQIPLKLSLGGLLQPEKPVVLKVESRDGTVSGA

`CC(CN1c2ccccc2Sc2ccc(S(=O)(=O)N(C)C)cc21)N(C)C` (stereo unspecified): the Potency result in experiment [1] was “inactive”.

Take `Cn1nnnc1SCC1=C(C(=O)O)N2C(=O)[C@@H](NC(=O)[C@H](OC=O)c3ccccc3)[C@H]2SC1`: the Potency in experiment [1] is 9.04 µM (active).

`CCC(C)(C)OC(=O)N[C@@H](Cc1c[nH]c2ccccc12)C(=O)N[C@@H](CCSC)C(=O)N[C@@H](CC(=O)O)C(=O)N[C@@H](Cc1ccccc1)C(N)=O`: in [1], the Potency result was “inactive”.

On to `CN(C(=O)CO)c1c(I)c(C(=O)NCC(O)CO)c(I)c(C(=O)NCC(O)CO)c1I` (stereo unspecified), for which the Potency entry in experiment [1] and in experiment [2] was “inactive” in each case.

On to `COc1cc2[nH]c(C)c(CCN3CCN(c4ccccc4)CC3)c2cc1OC`, for which the Potency entry in experiment [1] is “inactive”.

Take `CCCCCCCCCC(=O)O`: the compound was classed as inactive in experiment [3], in [4] and in experiment [5]. Moreover, the Potency entry in experiment [1] and in experiment [2] was “inactive” in each case.

As to `Cc1c(N)nc(C(CC(N)=O)NCC(N)C(N)=O)nc1C(=O)NC(C(=O)NC(C)C(O)C(C)C(=O)NC(C(=O)NCCc1nc(-c2nc(C(=O)NCCCN[C@@H](C)c3ccccc3)cs2)cs1)C(C)O)C(O[C@@H]1O[C@@H](CO)[C@@H](O)[C@H](O)[C@@H]1O[C@H]1O[C@H](CO)[C@@H](O)[C@H](OC(N)=O)[C@@H]1O)c1cnc[nH]1` (stereo partly specified), the Potency result in experiment [1] and in experiment [2] was “inactive” throughout.

For the compound `CN1C(=O)c2sccc2N(C)c2nc(Nc3ccc(S(N)(=O)=O)cc3)ncc21`, the Potency entry in [1] was “inactive”.

On to `C=C1[C@H]2CC[C@H](C(=O)O)[C@@]23CC[C@H](C3)C1(C)C`, for which the outcome in experiment [6], in experiment [7], in experiment [8], in experiment [3] and in experiment [4] was inactive. For the same compound, the Potency entry in experiment [1], in [2], in [9], in [10], in experiment [11] and in experiment [12] was “inactive” each time.

For the compound `CCOC(=O)[C@@]1(CCCCCCOc2ccc(Cl)cc2)CO1`, the Potency entry in experiment [1] and in experiment [2] was “inactive” in each case.

For `C[N+](C)(CCCCCC[N+](C)(C)C1c2ccccc2-c2ccccc21)C1c2ccccc2-c2ccccc21`, the Potency result in [1] and in experiment [2] was “inactive” each time.

With `O=S(O)CNc1ccc(S(=O)(=O)c2ccc(NCS(=O)O)cc2)cc1`, the Potency entry in experiment [1] and in experiment [2] was “inactive” each time.

As to `O=C(Nc1ncc([N+](=O)[O-])s1)c1ccccc1O`, the compound was called inactive in experiment [13]. Also, the Potency entry in [1] and in [12] was “inactive” throughout. Besides, the Potency in experiment [9] is 0.849 µM (active); in experiment [10], 2.38 µM (active).

As to `Cc1ccc(/C(=C\CN2CCCC2)c2cccc(/C=C/C(=O)O)n2)cc1`, in [1], the Potency result was “inactive”.

Take `COc1ccc(CCNCC(O)COc2cccc(C)c2)cc1OC` (stereo unspecified): the Potency result in experiment [1] and in [2] was “inactive” throughout.

With `CN[C@H]1CC[C@@H](c2ccc(Cl)c(Cl)c2)c2ccccc21`, in [14], the call was inactive. Moreover, the Potency result in [1] and in experiment [2] was “inactive” throughout.

In the case of `CC1=C(C(=O)OCCN(Cc2ccccc2)c2ccccc2)C(c2cccc([N+](=O)[O-])c2)C(P2(=O)OCC(C)(C)CO2)=C(C)N1` (stereo unspecified), the Potency result in experiment [1] is “inactive”.

As for `NCCCC(=O)O`, the outcome in [14] was inactive. Besides, the Potency entry in experiment [1] and in experiment [2] was “inactive” each time.

Consider `C=CCNC1=C2C[C@@H](C)C[C@H](OC)[C@H](O)[C@@H](C)/C=C(\C)[C@H](OC(N)=O)[C@@H](OC)/C=C\C=C(/C)C(=O)NC(=CC1=O)C2=O`, for which the Potency entry in [1] is “inactive”.

As to `NCCCC[C@H](NC(=O)[C@@H]1CCCN1C(=O)[C@@H]1CSSC[C@H](N)C(=O)N[C@@H](Cc2ccccc2)C(=O)N[C@@H](Cc2ccccc2)C(=O)N[C@@H](CCC(N)=O)C(=O)N[C@@H](CC(N)=O)C(=O)N1)C(=O)NCC(N)=O`, in experiment [1], the Potency entry was “inactive”.

In the case of `CC1(S(=O)(=O)O)CC(=O)c2ccccc2C1=O` (stereo unspecified), the figures for the Potency in experiment [1] and in experiment [2] were 2.02 µM (active) and 0.891 µM (active), respectively.

For `O=[N+]([O-])c1ccc(Oc2ccc(N=C=S)cc2)cc1`, the Potency result in experiment [1] is “inactive”.

`CCCC(=O)O[C@]1(C(=O)COC(=O)CC)[C@@H](C)C[C@H]2[C@@H]3CCC4=CC(=O)C=C[C@]4(C)[C@@]3(F)[C@@H](O)C[C@@]21C`: the Potency result in [1] is “inactive”.

Take `CCCCC(=O)O`: the Potency result in experiment [1] and in experiment [2] was “inactive” each time.

For the compound `Cc1[nH]cnc1C[C@H]1CCc2c(C)c3ccccc3n2C1=O`, the Potency entry in experiment [1] and in experiment [2] was “inactive” each time.
